# Activity calls are given as the source filed them. Rule for the calls: active = hit-call score of the fitted dose curve at least 0.9, where 1 is the maximum; inactive = score below 0.9.
# Target: Oxytocin receptor (Homo sapiens) (UniProt P30559)
# Assay: ERF_FR_GPCR_hOXTR: Eurofins (ERF) G Protein-Coupled Receptor (GPCR) Radioligand Binding LeadHunter Assay for human Vasopressin / Oxytocin Receptor OT Agonism
# Protocol: ERF_FR_GPCR_hOXTR is a biochemical, single-readout assay that uses extracted gene-proteins in a cell-free assay. Measurements were taken 2 hour after chemical dosing in a 96-well plate. See OT Human Vasopressin / Oxytocin GPCR Binding (Agonist Radioligand) Assay, Cerep.ERF_FR_GPCR_hOXTR is an assay component calculated from the ERF_FR_GPCR_hOXTR assay. It is designed to measure radioligand binding using a type of binding reporter as detected by scintillation counting with radiometry technology.Data from the assay component ERF_FR_GPCR_hOXTR was analyzed at the assay endpoint, ERF_FR_GPCR_hOXTR, in the positive analysis fitting direction relative to DMSO as the negative control and baseline of activity. Using a type of binding reporter, gain-of-signal activity can be used to understand changes in binding as they relate to gene OXTR. To generalize the intended target to other relatable targets, this assay endpoint is annotated to the gpcr intended target family, where the subfamily is vasopressin and oxytocin.
# Human cells are incubated for 60 minutes at room temprature with [3H] Oxytocin ligand (0.8 nM) and OXYTOCIN as control inhibitor. Test Sample Requirements: Minimum for 1) Screen: 60 ul of 10 mM stock -OR- 1 mg (pre-weighed) for 10 uM final testing. 2) Dose Response: 90 ul of 10 mM stock -OR- 1 mg (pre-weighed) for a top concentration at 10 uM.
# Oxytocin receptor (Homo sapiens), sequence (P30559 whole entry, looked up): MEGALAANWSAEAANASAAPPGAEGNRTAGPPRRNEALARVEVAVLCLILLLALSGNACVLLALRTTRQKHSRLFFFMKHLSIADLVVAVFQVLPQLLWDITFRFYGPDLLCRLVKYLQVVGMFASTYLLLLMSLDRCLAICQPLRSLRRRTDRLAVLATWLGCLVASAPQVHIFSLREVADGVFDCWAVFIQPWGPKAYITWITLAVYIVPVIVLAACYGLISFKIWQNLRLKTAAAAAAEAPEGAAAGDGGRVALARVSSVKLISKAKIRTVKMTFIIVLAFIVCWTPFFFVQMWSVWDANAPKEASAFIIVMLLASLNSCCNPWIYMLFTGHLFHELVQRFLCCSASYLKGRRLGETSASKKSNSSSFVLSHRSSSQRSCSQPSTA
row,SMILES,outcome
1,CCCCC[C@H](O)CC(=O)CCc1ccc(O)c(OC)c1,inactive

# Source: PubChem BioAssay AID2284163 (EPA ToxCast)
